# Data reported in PubChem BioAssay (NCI).
# The panel holds about 79,000 compounds, 15% with a hit somewhere; the sample as a whole holds those more often. Unmarked numbers belong to inactive results. The source made the active and inactive calls. Cut-off read from the data, not from the text of the source: active = growth inhibition above about 70%; inactive = the rest.
# Key:
# [1] = NCI Yeast Anticancer Drug Screen. Data for the rad52 strain (AID 147);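 note: 0% = growth of vehicle-treated control cultures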; conditions: S. cerevisiae rad52 mutant growth inhibition, active compounds read high
# Outline: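 Here a repair-compromised yeast strain receives each compound; its growth is then quantified and normalised to vehicle-only controls.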
# [2] = NCI Yeast Anticancer Drug Screen. Data for the wt1 strain (AID 149);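 note: 0% = growth of vehicle-treated wt1 cultures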; conditions: S. cerevisiae wt1 strain (SPY 50644) growth inhibition, active compounds read high
# Outline: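 The wt1 strain was treated with compounds, and growth was compared with vehicle-treated cultures to give inhibition.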
# [3] = NCI Yeast Anticancer Drug Screen. Data for the rad50EPP+ strain (AID 151);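 note: 0% = growth of vehicle-treated control cultures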; conditions: S. cerevisiae rad50 mutant strain, active compounds read high
# Outline: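 Read-out is yeast growth inhibition relative to vehicle; cells used were the rad50EPP+ strain.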
# [4] = NCI Yeast Anticancer Drug Screen. Data for the mgt1 strain (AID 153); conditions: S. cerevisiae mgt1 mutant growth inhibition, active compounds read high
# Outline: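 Measured: inhibition of mgt1 yeast growth by compound, normalized to vehicle-treated cultures.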
# [5] = NCI Yeast Anticancer Drug Screen. Data for the rad50 strain (AID 155);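 note: 0% = growth of vehicle-only cultures of the same strain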; conditions: S. cerevisiae rad50 strain growth inhibition, active compounds read high
# Outline: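 Cells are treated with compound, grown, and their growth is then scored against vehicle-only cultures of the same repair-deficient yeast strain.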
# [6] = NCI Yeast Anticancer Drug Screen. Data for the mec2-1 strain (AID 157); conditions: S. cerevisiae mec2-1 strain, active compounds read high
# Outline: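 Using mec2-1 yeast: add compound, measure growth, express inhibition versus vehicle-treated cultures.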
# [7] = NCI Yeast Anticancer Drug Screen. Data for the rad14 strain (AID 159);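 note: 0% = growth of vehicle-treated control cultures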; conditions: S. cerevisiae rad14 strain growth inhibition, active compounds read high
# Outline: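 Readout: yeast growth inhibition, referenced to vehicle-only cultures. Strain bears a defined alteration in DNA damage repair.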
# [8] = NCI Yeast Anticancer Drug Screen. Data for the sgs1 mgt1 strain (AID 161);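 note: 0% = growth of cultures given vehicle only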; conditions: S. cerevisiae sgs1 mgt1 strain, active compounds read high
# Outline: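 Yeast cells carrying a defined DNA-repair defect were exposed to test compounds. Growth inhibition was measured relative to vehicle-treated controls.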
# [9] = NCI Yeast Anticancer Drug Screen. Data for the CLN2oe strain (AID 163);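 note: 0% = growth of vehicle-only control cultures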; conditions: S. cerevisiae CLN2oe strain, active compounds read high
# Outline: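 Whole-cell yeast growth assay. A strain engineered for altered cell-cycle control received compound, and inhibition relative to vehicle-treated cultures was recorded.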
# [10] = NCI Yeast Anticancer Drug Screen. Data for the cln2 rad14 strain (AID 165);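 note: 0% = growth equal to vehicle treated cultures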; conditions: S. cerevisiae cln2 rad14 strain, active compounds read high
# Outline: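 Yeast strain cln2 rad14, bearing defects in cell cycle control and DNA repair, serves as the test system; values reflect growth inhibition compared with vehicle.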
# [11] = NCI Yeast Anticancer Drug Screen. Data for the bub3 strain (AID 167); conditions: S. cerevisiae bub3 mutant strain, active compounds read high
# Outline: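 Part of a panel of yeast mutants defective in DNA damage repair or cell cycle regulation. Each strain is grown with compound, and inhibition is calculated relative to solvent-treated cultures.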
# [12] = NCI Yeast Anticancer Drug Screen. Data for the wt2 strain (AID 169);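 note: 0% = growth of vehicle-treated yeast cultures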; conditions: S. cerevisiae wt2 strain growth inhibition, active compounds read high
# Outline: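 Treated yeast vs. vehicle-treated yeast: growth inhibition determined.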
# [13] = NCI Yeast Anticancer Drug Screen. Data for the mlh1 strain (AID 171);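 note: 0% = growth of vehicle-treated control cultures of the same strain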; conditions: S. cerevisiae mlh1 strain growth inhibition, active compounds read high
# Outline: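 A yeast strain with a defined genetic lesion serves as the test organism. Cultures receive compound or vehicle, and growth is measured.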
# [14] = NCI Yeast Anticancer Drug Screen. Data for the sgs1 strain (AID 173);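 note: 0% = growth of vehicle-only control cultures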; conditions: S. cerevisiae sgs1 mutant, active compounds read high
# Outline: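 A genetically defined yeast mutant is incubated with the test compound, and its growth is compared to that of the same strain given vehicle.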
# [15] = NCI Yeast Anticancer Drug Screen. Data for the rad18 strain (AID 177); conditions: S. cerevisiae rad18 mutant growth inhibition, active compounds read high
# Outline: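 Measured value is growth inhibition of a yeast strain bearing a DNA repair alteration, referenced to vehicle-treated cells.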
# [16] = NCI Yeast Anticancer Drug Screen. Data for the mlh1 rad18 strain (AID 175); conditions: S. cerevisiae mlh1 rad18 strain growth inhibition, active compounds read high
# Outline: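 Steps: expose repair-defective yeast to compound; measure growth; express inhibition against vehicle-treated controls.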
# [17] = at 5.0 µM (retest, dose inferred, filed as 0.5)
# [18] = at 50.0 µM (retest, dose inferred, filed as 5.0)
smiles,measurement,setting,value
CC[C@@]1(OC(=O)CN(C)C)C(=O)OCc2c1cc1n(c2=O)Cc2cc3c(N)cccc3nc2-1,growth inhibition,[1]; at 1.2 µM,53%
same,growth inhibition,[1]; at 3.7 µM,75% (active)
same,growth inhibition,[1]; at 11.0 µM,88% (active)
same,growth inhibition,[1]; at 33.0 µM,93% (active)
same,growth inhibition,[1]; at 100.0 µM,95% (active)
same,growth inhibition,[2]; at 1.2 µM,0%
same,growth inhibition,[2]; at 3.7 µM,-2%
same,growth inhibition,[2]; at 11.0 µM,-1%
same,growth inhibition,[2]; at 33.0 µM,6%
same,growth inhibition,[2]; at 100.0 µM,25%
same,growth inhibition,[3]; at 1.2 µM,7%
same,growth inhibition,[3]; at 3.7 µM,22%
same,growth inhibition,[3]; at 11.0 µM,55%
same,growth inhibition,[3]; at 33.0 µM,77% (active)
same,growth inhibition,[3]; at 100.0 µM,87% (active)
same,growth inhibition,[4]; at 1.2 µM,-2%
same,growth inhibition,[4]; at 3.7 µM,0%
same,growth inhibition,[4]; at 11.0 µM,2%
same,growth inhibition,[4]; at 33.0 µM,20%
same,growth inhibition,[4]; at 100.0 µM,39%
same,growth inhibition,[5]; at 1.2 µM,68%
same,growth inhibition,[5]; at 3.7 µM,82% (active)
same,growth inhibition,[5]; [17],90% (active)
same,growth inhibition,[5]; at 11.0 µM,91% (active)
same,growth inhibition,[5]; at 33.0 µM,94% (active)
same,growth inhibition,[5]; [18],90% (active)
same,growth inhibition,[5]; at 50.0 µM,-17.9%
same,growth inhibition,[5]; at 100.0 µM,95% (active)
same,growth inhibition,[6]; at 1.2 µM,0%
same,growth inhibition,[6]; at 3.7 µM,8%
same,growth inhibition,[6]; [17],22%
same,growth inhibition,[6]; at 11.0 µM,46%
same,growth inhibition,[6]; at 33.0 µM,88% (active)
same,growth inhibition,[6]; [18],22%
same,growth inhibition,[6]; at 50.0 µM,58.4%
same,growth inhibition,[6]; at 100.0 µM,96% (active)
same,growth inhibition,[7]; at 1.2 µM,2%
same,growth inhibition,[7]; at 3.7 µM,0%
same,growth inhibition,[7]; at 11.0 µM,4%
same,growth inhibition,[7]; at 33.0 µM,19%
same,growth inhibition,[7]; at 100.0 µM,51%
same,growth inhibition,[8]; [17],14%
same,growth inhibition,[8]; [18],14%
same,growth inhibition,[8]; at 50.0 µM,6.05%
same,growth inhibition,[9]; at 1.2 µM,-8%
same,growth inhibition,[9]; at 3.7 µM,1%
same,growth inhibition,[9]; at 11.0 µM,8%
same,growth inhibition,[9]; at 33.0 µM,43%
same,growth inhibition,[9]; at 100.0 µM,80% (active)
same,growth inhibition,[10]; [17],17%
same,growth inhibition,[10]; [18],17%
same,growth inhibition,[10]; at 50.0 µM,31.1%
same,growth inhibition,[11]; at 1.2 µM,-14%
same,growth inhibition,[11]; at 3.7 µM,-20%
same,growth inhibition,[11]; [17],6%
same,growth inhibition,[11]; at 11.0 µM,-3%
same,growth inhibition,[11]; at 33.0 µM,20%
same,growth inhibition,[11]; [18],6%
same,growth inhibition,[11]; at 50.0 µM,0.7%
same,growth inhibition,[11]; at 100.0 µM,59%
same,growth inhibition,[12]; at 1.2 µM,-2%
same,growth inhibition,[12]; at 3.7 µM,1%
same,growth inhibition,[12]; at 11.0 µM,3%
same,growth inhibition,[12]; at 33.0 µM,13%
same,growth inhibition,[12]; at 100.0 µM,32%
same,growth inhibition,[13]; at 1.2 µM,-1%
same,growth inhibition,[13]; at 3.7 µM,-2%
same,growth inhibition,[13]; at 11.0 µM,1%
same,growth inhibition,[13]; at 33.0 µM,28%
same,growth inhibition,[13]; at 100.0 µM,55%
same,growth inhibition,[14]; at 1.2 µM,0%
same,growth inhibition,[14]; at 3.7 µM,4%
same,growth inhibition,[14]; at 11.0 µM,17%
same,growth inhibition,[14]; at 33.0 µM,40%
same,growth inhibition,[14]; at 100.0 µM,64%
same,growth inhibition,[15]; at 1.2 µM,-18%
same,growth inhibition,[15]; at 3.7 µM,-5%
same,growth inhibition,[15]; at 11.0 µM,5%
same,growth inhibition,[15]; at 33.0 µM,19%
same,growth inhibition,[15]; at 100.0 µM,51%
ClCCn1c(CCl)nc2ccc(Cl)cc21,growth inhibition,[1]; at 1.2 µM,-34%
same,growth inhibition,[1]; at 3.7 µM,-41%
same,growth inhibition,[1]; at 11.0 µM,-8%
same,growth inhibition,[1]; at 33.0 µM,69%
same,growth inhibition,[1]; at 100.0 µM,98% (active)
same,growth inhibition,[2]; at 1.2 µM,-52%
same,growth inhibition,[2]; at 3.7 µM,-61%
same,growth inhibition,[2]; at 11.0 µM,-53%
same,growth inhibition,[2]; at 33.0 µM,52%
same,growth inhibition,[2]; at 100.0 µM,97% (active)
same,growth inhibition,[3]; at 1.2 µM,-12%
same,growth inhibition,[3]; at 3.7 µM,6%
same,growth inhibition,[3]; at 11.0 µM,9%
same,growth inhibition,[3]; at 33.0 µM,48%
same,growth inhibition,[3]; at 100.0 µM,91% (active)
same,growth inhibition,[4]; at 1.2 µM,-29%
same,growth inhibition,[4]; at 3.7 µM,-32%
same,growth inhibition,[4]; at 11.0 µM,-16%
same,growth inhibition,[4]; at 33.0 µM,71% (active)
same,growth inhibition,[4]; at 100.0 µM,98% (active)
same,growth inhibition,[5]; at 1.2 µM,-20%
same,growth inhibition,[5]; at 3.7 µM,-11%
same,growth inhibition,[5]; [17],19%
same,growth inhibition,[5]; at 11.0 µM,-3%
same,growth inhibition,[5]; at 33.0 µM,63%
same,growth inhibition,[5]; [18],54%
same,growth inhibition,[5]; at 50.0 µM,72.7% (active)
same,growth inhibition,[5]; at 100.0 µM,97% (active)
same,growth inhibition,[6]; at 1.2 µM,-27%
same,growth inhibition,[6]; at 3.7 µM,-49%
same,growth inhibition,[6]; [17],18%
same,growth inhibition,[6]; at 11.0 µM,-10%
same,growth inhibition,[6]; at 33.0 µM,76% (active)
same,growth inhibition,[6]; [18],75% (active)
same,growth inhibition,[6]; at 50.0 µM,84% (active)
same,growth inhibition,[6]; at 100.0 µM,95% (active)
same,growth inhibition,[7]; at 1.2 µM,-8%
same,growth inhibition,[7]; at 3.7 µM,0%
same,growth inhibition,[7]; at 11.0 µM,10%
same,growth inhibition,[7]; at 33.0 µM,70% (active)
same,growth inhibition,[7]; at 100.0 µM,99% (active)
same,growth inhibition,[8]; [17],18%
same,growth inhibition,[8]; [18],73% (active)
same,growth inhibition,[8]; at 50.0 µM,83.6% (active)
same,growth inhibition,[9]; at 1.2 µM,4%
same,growth inhibition,[9]; at 3.7 µM,8%
same,growth inhibition,[9]; at 11.0 µM,34%
same,growth inhibition,[9]; at 33.0 µM,58%
same,growth inhibition,[9]; at 100.0 µM,97% (active)
same,growth inhibition,[10]; [17],7%
same,growth inhibition,[10]; [18],7%
same,growth inhibition,[10]; at 50.0 µM,41.2%
same,growth inhibition,[11]; at 1.2 µM,-20%
same,growth inhibition,[11]; at 3.7 µM,-25%
same,growth inhibition,[11]; [17],13%
same,growth inhibition,[11]; at 11.0 µM,-15%
same,growth inhibition,[11]; at 33.0 µM,60%
same,growth inhibition,[11]; [18],46%
same,growth inhibition,[11]; at 50.0 µM,81.5% (active)
same,growth inhibition,[11]; at 100.0 µM,96% (active)
same,growth inhibition,[12]; at 1.2 µM,-10%
same,growth inhibition,[12]; at 3.7 µM,-13%
same,growth inhibition,[12]; at 11.0 µM,8%
same,growth inhibition,[12]; at 33.0 µM,77% (active)
same,growth inhibition,[12]; at 100.0 µM,98% (active)
same,growth inhibition,[13]; at 1.2 µM,-30%
same,growth inhibition,[13]; at 3.7 µM,-31%
same,growth inhibition,[13]; at 11.0 µM,-18%
same,growth inhibition,[13]; at 33.0 µM,67%
same,growth inhibition,[13]; at 100.0 µM,98% (active)
same,growth inhibition,[14]; at 1.2 µM,-19%
same,growth inhibition,[14]; at 3.7 µM,-31%
same,growth inhibition,[14]; at 11.0 µM,10%
same,growth inhibition,[14]; at 33.0 µM,60%
same,growth inhibition,[14]; at 100.0 µM,98% (active)
same,growth inhibition,[16]; [17],26%
same,growth inhibition,[16]; [18],75% (active)
same,growth inhibition,[16]; at 50.0 µM,79% (active)
same,growth inhibition,[15]; at 1.2 µM,-29%
same,growth inhibition,[15]; at 3.7 µM,-14%
same,growth inhibition,[15]; at 11.0 µM,30%
same,growth inhibition,[15]; at 33.0 µM,78% (active)
same,growth inhibition,[15]; at 100.0 µM,98% (active)
